The supplement of paper PMC8253809
Several values for one entry are separate records, joined by “and”; a condition that tells them apart may be missing. Equal values may be shown once.

Experiments:
Test in all cases: growth inhibition (% activity, log2 RLU normalised to DMSO / staurosporine); higher = more growth inhibition
Details in all cases: 33 µM
DIPGX29 = test system: DIPGX29 (H3.3 K27M diffuse intrinsic pontine glioma line)
In short: (§1)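 Approved drugs were tested in triplicate at a single final concentration of about 33 μM for 7 days at 37 °C, 5% CO2, on pHGG cell lines and H9-derived neural stem cells. Readout was CellTiter-Glo luminescence, log2-transformed and scaled per plate to % activity between solvent and positive control wells. The median over replicates gives the growth-inhibition value.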

DIPGX37 = test system: DIPGX37 (H3.3 K27M diffuse intrinsic pontine glioma line)
In short: as §1

DIPGX7 = test system: DIPGX7 (H3.3 K27M diffuse intrinsic pontine glioma line)
In short: as §1

DIPGX9 = test system: DIPGX9 (diffuse intrinsic pontine glioma line)
In short: as §1

HGGX39 = test system: HGGX39 (paediatric high-grade glioma line)
In short: as §1

HGGX6 = test system: HGGX6 (H3.3 G34R paediatric high-grade glioma line)
In short: as §1

HNSC = test system: HNSC
In short: as §1

SUDIPGIV = test system: SUDIPGIV (diffuse intrinsic pontine glioma line)
In short: as §1

SUDIPGVI = test system: SUDIPGVI (diffuse intrinsic pontine glioma line)
In short: as §1

SUDIPGXIII = test system: SUDIPGXIII (diffuse intrinsic pontine glioma line)
In short: as §1

| SMILES | growth inhibition (DIPGX29) | growth inhibition (DIPGX37) | growth inhibition (DIPGX7) | growth inhibition (DIPGX9) | growth inhibition (HGGX39) | growth inhibition (HGGX6) | growth inhibition (HNSC) | growth inhibition (SUDIPGIV) | growth inhibition (SUDIPGVI) | growth inhibition (SUDIPGXIII) |
| --- | --- | --- | --- | --- | --- | --- | --- | --- | --- | --- |
| CC(=O)Nc1cc([As](=O)(O)O)ccc1O | -0.747% | 1.33% | -1.33% | -0.567% | 0.328% | 0.00658% | -0.382% | -1.04% | 0.903% | 1.03% |
| CCC1(c2ccc(N)cc2)CCC(=O)NC1=O (stereo not given) | -0.867% | 0.792% | 0.848% | 0.885% | 1.68% | 2.54% | -1.67% | -1.8% | 0.634% | -0.67% |
| Cc1cccc(Cc2c[nH]cn2)c1C | 1.63% | 3.84% | 4.17% | 3.18% | 5.48% | 2.59% | 4.93% | 6.05% | 6.15% | 0.33% |
| COc1cc2c(cc1OC)[C@@]13CCN4CC5=CCO[C@H]6CC(=O)N2[C@H]1[C@H]6[C@H]5C[C@H]43 | -3.31% | 0.569% | 3.92% | 0.679% | 5.09% | -3.27% | 19.6% | 0.395% | 1.58% | 10.4% |
| C#C[C@]1(O)CC[C@H]2[C@@H]3CCC4=CC(=O)CC[C@]4(C)[C@H]3CC[C@@]21C | 0.66% | 2.06% | 2.92% | 3.05% | 1.6% | 0.344% | 5.86% | 0.623% | 2.6% | 0.296% |
| C/C=C(\C)C(=O)N[C@@H](c1ccccc1)[C@@H](O)C(=O)O[C@H]1C[C@@]2(O)[C@@H](OC(=O)c3ccccc3)[C@@H]3[C@]4(OC(C)=O)CO[C@@H]4C[C@H](O)[C@@]3(C)C(=O)[C@H](OC(C)=O)C(=C1C)C2(C)C | 11.3% | 8.35% | 8.08% | 23.2% | 33.6% | 19.9% | 59.9% | 37% | 0.972% | 4.19% |
| Cc1c(N)nc(C(CC(N)=O)NCC(N)C(N)=O)nc1C(=O)NC(C(=O)NC(C)C(O)C(C)C(=O)NC(C(=O)NCCc1nc(-c2nc(C(=O)NCCC[S+](C)C)cs2)cs1)C(C)O)C(O[C@@H]1O[C@@H](CO)[C@@H](O)[C@H](O)[C@@H]1O[C@H]1O[C@H](CO)[C@@H](O)[C@H](OC(N)=O)[C@@H]1O)c1cnc[nH]1 (stereo not given in full) | 3.71% | 5.42% | 1.63% | 17.8% | 8.29% | 4.24% | 56.5% | 32.5% | 1.68% | 4.14% |
| C[N+]1(C)CCCC(OC(=O)C(O)(c2ccccc2)c2ccccc2)C1 (stereo not given) | -0.577% | 0.259% | -0.262% | 0.527% | -0.329% | -1.01% | 20.4% | -0.578% | -2.44% | -1.44% |
| C[N+](C)(C)CCCCCCCCCC[N+](C)(C)C | 0.486% | -0.577% | 1.7% | 1.41% | 3.26% | 2.4% | 1.52% | 0.278% | 4.87% | -1.36% |
| CC[C@@H](C(N)=O)N1CCCC1=O | 1.34% | -1.57% | 0.427% | -0.877% | -1.17% | -3.23% | -0.905% | -1.25% | -0.784% | 0.999% |
| O=P1(NCCCl)OCCCN1CCCl (stereo not given) | -2.21% | -0.766% | 5.61% | 0.389% | 3.87% | -0.383% | -5.21% | -2.15% | -7.65% | -1.43% |
| CNC(=O)Oc1ccc2c(c1)[C@]1(C)CCN(C)[C@@H]1N2C | -0.0328% | 2.09% | -0.713% | -0.267% | -1.19% | 1.68% | -0.354% | -0.781% | 2.19% | 1.12% |
| NCCc1c[nH]c2ccc(O)cc12 | -2.73% | 0.315% | -2.87% | -2.24% | -2.22% | -1.35% | -4.26% | 0.704% | -3.47% | 0.646% |
| CCOC(=O)c1cncn1[C@H](C)c1ccccc1 | 1.12% | 2.21% | 2.54% | 2.62% | 1.86% | 2.36% | 3.19% | -0.15% | 2.48% | 0.0732% |
| NCC(CC(=O)O)c1ccc(Cl)cc1 (stereo not given) | 1.57% | -2.95% | 2.49% | 1.01% | 0.323% | -0.203% | 33.3% | 2.9% | -4.01% | 0.136% |
| CC(=O)OC1CN2CCC1CC2 (stereo not given) | -0.533% | 1.16% | 0.391% | 1.28% | 1.15% | -1.32% | 2.31% | -0.883% | 1.26% | 0.846% |
| NCC(O)c1ccc(O)cc1 (stereo not given) | -0.0577% | 1.17% | 0.265% | -0.182% | 2.12% | -2.95% | 22.2% | 1.19% | -3.26% | -3% |
| O=c1[nH]c2ccccc2n1CCCN1CCC(n2c(=O)[nH]c3cc(Cl)ccc32)CC1 | 1.24% | -0.863% | 0.225% | -0.635% | 3.76% | 1.12% | 1.78% | -1.4% | -2.62% | -2.52% |
| C=C(C)[C@@H]1[C@H]2OC(=O)[C@@H]1[C@]1(O)C[C@H]3O[C@]34C(=O)O[C@H]2[C@]14C | -0.435% | 1.09% | -0.608% | 0.386% | 1.14% | 0.986% | -1.08% | -0.711% | 2.74% | 0.384% |

| SMILES | growth inhibition (DIPGX29) | growth inhibition (DIPGX37) | growth inhibition (DIPGX7) | growth inhibition (DIPGX9) | growth inhibition (HGGX39) | growth inhibition (HGGX6) | growth inhibition (HNSC) | growth inhibition (SUDIPGIV) | growth inhibition (SUDIPGVI) | growth inhibition (SUDIPGXIII) |
| --- | --- | --- | --- | --- | --- | --- | --- | --- | --- | --- |
| O=C(O)c1nn(Cc2ccc(Cl)cc2Cl)c2ccccc12 | 1.18% | 2.18% | 1.47% | -0.0993% | 1.2% | -0.667% | 30.5% | 3.06% | -3.75% | -0.117% |
| CN1[C@@H]2C[C@@H](OC(=O)[C@H](CO)c3ccccc3)C[C@H]1[C@@H]1O[C@@H]12 | -4.79% | -2% | -0.341% | -2.82% | -2.31% | -3.37% | 23.8% | -3.93% | -9.6% | 0.487% |
| CC(=O)OC12COC1CC(O)C1(C)C(=O)C(O)C3=C(C)C(O)CC(O)(C(OC(=O)c4ccccc4)C21)C3(C)C (stereo not given) | 7.46% | 3.33% | 4.76% | 9.41% | 14.7% | 6.8% | 11.9% | 21.5% | 1.87% | 3.01% |
| CN1c2ccccc2C(NCCCCCCC(=O)O)c2ccc(Cl)cc2S1(=O)=O (stereo not given) | -1.12% | -3.13% | -0.607% | 0.503% | -0.419% | 0.961% | -2.51% | -2.29% | -1.84% | 0.605% |
| Cc1cc(O)ccc1Cl | -0.668% | 0.714% | 0.716% | -0.222% | 0.78% | 0.216% | -2.46% | -0.746% | 0.283% | 0.848% |
| CN(C)C(=O)Oc1ccc[n+](C)c1 | 0.471% | -1.26% | -0.161% | 0.978% | 0.907% | 0.761% | -1.64% | 0.973% | 1.15% | -0.0947% |
| C=C1C[C@@H]2[C@H](CC[C@]3(C)C(=O)CC[C@@H]23)[C@@]2(C)C=CC(=O)C=C12 | 2.35% | 1.24% | 3.42% | 2.01% | 0.458% | -1.58% | -0.552% | -2.53% | -2.19% | 0.875% |
| O=C(O[C@H]1C[N+]2(CCCOc3ccccc3)CCC1CC2)C(O)(c1cccs1)c1cccs1 | -1.76% | -1.33% | -0.665% | -1.04% | -0.0721% | -0.623% | 3.39% | -1.77% | -5.53% | 0.0508% |
| CN(C)C1C(=O)C(C(N)=O)=C(O)C2(O)C(=O)C3=C(O)c4c(O)cccc4C(C)(O)C3CC12 (stereo not given) | -1.53% | -2.75% | 0.404% | -0.553% | 1.88% | -0.661% | -1.6% | 2.83% | -2.69% | -1.63% |
| CN1C(=O)CCS(=O)(=O)C1c1ccc(Cl)cc1 (stereo not given) | 0.502% | 0.814% | 0.531% | 1.13% | 2.2% | 1.29% | 2.59% | 0.226% | -0.17% | -0.0547% |
| Cc1cccc(C)c1NC(=O)CN1CCCC1=O | -3.64% | -1.99% | -0.96% | -1.24% | -0.565% | -3.14% | 6.05% | -2.89% | -1.55% | -1.38% |
| CCCCCCCCCCCCCCCC[n+]1ccccc1 | 59.1% | 58.4% | 62.7% | 52.2% | 59.6% | 35.8% | 76.6% | 55.8% | 62.8% | 72.8% |
| CN(C)[C@@H]1C(=O)C(C(N)=O)=C(O)[C@@]2(O)C(=O)C3=C(O)c4c(O)cccc4[C@@](C)(O)[C@H]3[C@H](O)[C@@H]12 | 0.568% and -1.27% | 1.33% and -2.42% | 0.754% and -1.23% | 1.93% and -1.22% | 2.88% and -0.945% | 1.26% and -1.1% | 0.393% and 0.992% | 2.12% and -1.5% | -1.25% and -0.24% | 1.12% and 0.41% |
| CN1C(=O)COc2c(C(=O)NC3CN4CCC3CC4)cc(Cl)cc21 (stereo not given) | 2.11% | 3.22% | 1.36% | 3.07% | 2.32% | 3.19% | 0.849% | -0.021% | 3.53% | 1.12% |
| CN(C)C(=O)Oc1cccc([N+](C)(C)C)c1 | -3.32% | 0.574% | -0.239% | -1.38% | -0.512% | -1.84% | -0.376% | -1.46% | -1.83% | 1.72% |
| CC(C)NCC(O)c1ccccc1Cl (stereo not given) | 0.364% | -1.04% | -0.863% | -0.306% | 2.3% | 1.8% | -2.5% | 0.901% | 0.486% | -0.265% |
| O=S(=O)(F)Cc1ccccc1 | 0.493% | -0.634% | -0.837% | -0.877% | -0.194% | -1.52% | -0.438% | -0.0165% | 1.21% | 0.305% |
| CN(C)[C@@H]1C(=O)C(C(N)=O)=C(O)[C@@]2(O)C(=O)C3=C(O)c4c(O)ccc(Cl)c4[C@@](C)(O)[C@H]3C[C@@H]12 | 3.18% | 4.29% | 3.71% | 3.16% | 4.59% | 3.5% | 2.92% | 2.12% | 3.1% | -1.15% |
| C[N+]1(C)[C@@H]2C[C@@H](OC(=O)[C@H](CO)c3ccccc3)C[C@H]1[C@@H]1O[C@@H]12 | -0.834% | 1.29% | 0.707% | 0.849% | 2.27% | 2.07% | -1.37% | -0.286% | 0.639% | 0.798% |
